Abeta yeast res: restores growth of yeast expressing A-beta42 peptide. yeast expressing A-beta42, growth rescue, OD600, 48 h; response scale: 0% DMSO, 100% iron-clioquinol control. Potency, µM (doses to about 46.1 µM), hits mostly activators. 410,000 compounds, 0.063% hits. AID 1347071; also: nearly all actives have a fitted effect of over 55% in size
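Growth rescue measured by 600 nm absorbance after 48 h yeast culture at 30 C with compound. Values normalized between DMSO and an equimolar ferric chloride plus clioquinol control.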
aSyn rescue: alpha-synuclein toxicity inhibition in yeast | 370,000 compounds, 0.14% hits | Yeast expressing alpha-synuclein, growth rescue, BacTiter-Glo, 24 h | Potency, µM (titrated, usually from 46.1 µM), hits mostly activators; also: nearly all actives have a fitted effect of over 65% in size
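Galactose-induced alpha-syn yeast (OD600=0.02, raffinose-pregrown) + pinned cpd, 24 hr, 30 deg C; growth by BacTiter-Glo luminescence. Growth restoration scores as activation.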
TDP43 rescue: rescues yeast growth from TDP-43 toxicity; 410,000 compounds, 1.8% hits; AID 652104; TDP-43 expressing yeast growth rescue, BacTiter-Glo, 24 h; Potency, µM (titrated, usually from 46.1 µM), actives largely listed as activators; also: nearly all actives have a fitted effect of over 50% in size
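Galactose-induced TDP-43 yeast, OD600=0.02, compound pinned; 24 hr, 30 deg C; BacTiter-Glo luminescence for growth. Inhibitors of TDP-43 toxicity read as activators.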
FUS yeast rescue: FUS proteinopathy suppression in yeast; S. cerevisiae FUS-expressing, growth rescue, OD600, 24 h; Potency, µM (highest dose often 76.6 µM), most hits filed as activators; 390,000 compounds, 0.24% hits; AID 1347120; also: nearly all actives have a fitted effect of over 55% in size
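Absorbance at 600 nm, taken 24hr after compound addition, measured rescue of FUS-yeast growth at 30C. Induction used 2% galactose with seeding at OD 0.005. Controls: CP55940 from 92uM final, DMSO only.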
Numbers stand for hits; i = inactive; ? = inconclusive; nt = no result given; ! = a repeat was not active; [ ] = dose if it differs, or a comment. This is a sample that favours compounds with a hit; in the whole collection about 2.1% have one here. Calls follow the shape of the dose curve; as a rule, active = well fitted curve in the direction sought with a large enough effect; inconclusive = small, poorly fitted or top-dose-only effect, or another doubt; inactive = no such curve, though single readings can be large; an effect the other way counts as inactive or inconclusive.

SMILES | Abeta yeast res | aSyn rescue | TDP43 rescue | FUS yeast rescue
CC1(C)CC(N2CCN(CCO)CC2)=CC(=S)N1 | i | 17.8µM | ? | i
C#CCNC(=O)C[C@@H]1C(=O)N(CC=C)C2=CCCCC[C@]21C(=O)OC | nt | nt | nt | i
COc1cccc(NC(=O)c2cnsn2)c1 | i | nt | 12.6µM | i
O=C(Cc1cccc(F)c1)NO | nt | i | nt | nt
CC(=O)c1cccc(NC(=S)NC(=O)c2ccc(Br)cc2)c1 | i | i | i | nt
CN(C(=O)c1cccc(Nc2ccc(-c3ccc4c(c3)OCCO4)nn2)c1)C1CCCCC1 | i | i | i | 25µM
NC(=S)NN=Cc1nccc2c(C(F)(F)C(F)(F)C(F)(F)F)cccc12 | i | 7.1µM | ? | i
Cc1cccc(N2CCN(C(=O)c3ccc4c(c3)c(C)c(C)n4C)CC2C)c1 (configuration not stated) | i | i | 15.8µM | ?
Cc1cccc(N(CC(=O)NCCSCc2ccc(Cl)cc2)S(C)(=O)=O)c1C | ? | nt | 15.8µM | i
CCc1ccc2oc(C(=O)N3CCN(c4ccccc4OC)CC3)cc(=O)c2c1 | i | i | 20µM | i
Cc1cccc(COc2ccccc2C(=O)N(C)CC(=O)Nc2cccc(F)c2)c1 | i | i[1.84 µM] | 25µM | i
Cc1cccn2c(=O)c(/C=N/O)c(NCc3ccccc3)nc12 | i | i | i | i
C=CCC[C@H](Cc1ccc(F)cc1)C(=O)OC[C@@H](C)NC(=O)[C@@H](CC=C)CC(=O)N[C@@H](CO)Cc1ccccc1 | i | i | i | i
COc1cccc(C(O)c2nc(/C=C/c3ccccc3)cs2)c1 (configuration not stated) | i | ? | 22.4µM | i
CC(c1ccc2ccccc2c1)c1ccccc1C(=O)O (configuration not stated) | i | i | 5.62µM | i
OC[C@@H]1CC[C@@H](Cc2ccc(-c3ccccc3)cc2)O1 | i | 17.8µM | 11.2µM | i
O=C(Nc1ccccc1Sc1ccccc1)c1ccc(F)cc1 | 14.1µM | i | i | i
CCOC(=O)Cn1c(=O)n(C2CCCCC2)c2nc(-c3ccc(OCC)cc3)nc(C(N)=O)c21 | i | i | i | i
Cc1ccc(O)c(C(=O)/C=C/c2ccc3c(c2)OCCO3)c1 | i | i | 18µM | i
N/C(=N\OC(=O)c1cc([N+](=O)[O-])ccc1Cl)c1cccnc1 | i | i | 13µM | i
N#Cc1c(N2CCSCC2)nsc1-c1ccccc1Cl | i | i | 10µM | i
Clc1ccccc1-c1ccc2ncnc(NCc3ccc4c(c3)OCO4)c2c1 | i | nt | nt | i
Cc1nc(N2CCCC2)ncc1C(=O)NCc1ccccc1Cl | i | nt | 35.5µM | i
O=C(NCc1ccco1)c1ccc2c(c1)N(Cc1ccc(F)cc1)C(=O)c1ccccc1S2=O (configuration not stated) | i | nt | i | i
COC(=O)C1CCN(C(=O)C2CC(=O)N(c3ccc(OC)cc3)C2c2ccc(OC)cc2)CC1 (configuration not stated) | nt | nt | nt | i
SMILES | Abeta yeast res | aSyn rescue | TDP43 rescue | FUS yeast rescue
Cc1ccc(O)c(Sc2cc(C)ccc2O)c1 | ? | ? | 22.4µM | i
CCn1cc(C(=O)NCc2ccco2)c(=O)c2cc(S(=O)(=O)N3CCCCCC3)ccc21 | i | i | i | ?
Cc1cc(C)c(S(=O)(=O)N2CCN(C(=O)c3c(C)nn(-c4ccccc4)c3Cl)CC2)c(C)c1 | i | i | i | nt
Cc1cc(N2CCOCC2)n2ncc(-c3ccccc3Cl)c2n1 | i | i | 12.6µM | i
c1ccc2c(c1)OCC(c1csc3ncnc(N4CCCC4)c13)O2 (configuration not stated) | i | i | 22µM | i
O=C(CC(=O)c1ccccc1O)c1cccc(F)c1 | i | 12.6µM | i | nt
O=C(Nc1cccc2ccccc12)c1ccco1 | i | i | 16µM | i
O=C(COC(=O)c1ccccc1Oc1ccccc1)Nc1ccc(Br)cc1 | nt | i | nt | nt
O=S(=O)(CC1NCc2cc(F)ccc21)NC1CCCC1 (configuration not stated) | nt | nt | nt | i
COc1ccc(-c2nc3c(C)cc(Br)cn3c2Cc2cccc(F)c2)cc1OC | i | i | 15.8µM | ?
COC(=O)c1ccc(Cl)c(NS(=O)(=O)c2ccc3c(c2)OCCO3)c1 | i | i | 25µM | i
CCc1ccc(-c2nc(CS(=O)CC(=O)NCCc3ccc(Cl)cc3)c(C)o2)cc1 (configuration not stated) | i | nt | i | i
Cc1cccc(NC(=O)CN(C)S(=O)(=O)c2ccc3c(c2)c(=O)n(C)c(=O)n3C)c1C | i | nt | i | i
C=CCC[C@H](Cc1ccc(F)cc1)C(=O)OC[C@@H](NC(=O)[C@@H](CC=C)CC(=O)N[C@@H](CO)Cc1ccccc1)C(C)(C)C | i | i | i | 12.6µM
Cc1cc(C)cc(OCc2cc(=O)n3c(-c4ccccc4)csc3n2)c1 | i | nt | i | i
CCc1ccc(NC(=O)N(Cc2cn(CC)c3ccccc23)C2CCCCC2)cc1 | i | nt | ? | i
COc1ccccc1CNC(=O)c1cnc(N2CCCC2)nc1C | i | nt | ? | i
COc1cc2[nH]c(=O)n(CCCCCC(=O)N3CCN(c4ccc(Cl)cc4)CC3)c(=O)c2cc1OC | i | nt | i | i
Cc1nn(-c2ccc(F)cc2)c(-n2cccc2)c1C(=O)NCCc1ccc(Cl)cc1 | i | i | ? | i
O=[N+]([O-])c1cccc(C(=Nc2ccccc2)NO)c1 | i | i | i | i
O=[N+]([O-])c1cc(F)c2cccnc2c1O | ? | ? | 4µM | i
CC(C)NC(=O)NC(=O)COC(=O)C1CCCN1C(=O)c1cccs1 (configuration not stated) | i | i | i | i
O=C1c2nccnc2C(=O)N1Cc1ccccc1 | i | 12.6µM | i | nt
Cc1cc(C)n2nc(SCc3c(F)cccc3Cl)nc2n1 | i | i | ? | i
CC(C)Sc1nc(N)nc(-c2cccs2)c1C#N | i[9.22 µM] | i | 17.8µM | i
SMILES | Abeta yeast res | aSyn rescue | TDP43 rescue | FUS yeast rescue
Cc1nc(NCc2ccc3c(c2)OCO3)c2oc3ccccc3c2n1 | i | i | i | i
COC(=O)[C@@]12CCCN1[C@H](c1ccc(-c3ccc(Cl)c(Cl)c3)c(OC)c1)[C@H]1C(=O)N(C)C(=O)[C@H]12 | i | i | ? | 35.5µM
Cc1nc(CSc2nnc(Nc3cccc(C)c3C)s2)cs1 | i | i | 7.94µM | nt
Cc1ccc(-c2c(C(=O)N3CCN(c4cccc(C)c4)C(C)C3)oc(=O)c3ccccc23)cc1 (configuration not stated) | i | nt | 14.1µM | i
O=[N+]([O-])c1cc([N+](=O)[O-])c2cccnc2c1Oc1ccccc1O | i | i | 2µM | nt
COc1ccc(-c2cc(OC(=O)c3ccccc3Cl)c3c(C)oc(C)c3c(=O)c2)cc1OC | i | nt | i | ?
O=C(Nc1nccs1)c1ccc(COc2c(F)c(F)cc(F)c2F)o1 | i | i | i | i
Cc1ccc(O)c(N)c1 | i | i | i | i
CS(=O)(=O)Nc1cccc(NC(=O)c2cccc3c(-c4ccc(F)c(F)c4)coc23)c1 | i | i | i | 20µM
CC(=O)C1=C(C)NC(SCC(=O)c2ccc(Cl)c(Cl)c2)=C(C#N)C1c1ccco1 (configuration not stated) | i | i | i | i
O=C(c1ccco1)N1CCN(c2ncnc3sc4c(c23)CCC4)CC1 | i | i | ? | i
